A short description of assay [1]: High-throughput drug toxicity screening in the BPDCN cell line Cal-1 (AID 1224825; call rule not given here). As to conditions: Cal-1 BPDCN cell viability, qHTS; at 45.8 µM (top of the series) unless noted. The essentials:
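Viability of the BPDCN line Cal-1 is measured as ATP-based luminescence (CellTiter-Glo) following 48 h incubation with compounds. Percent activity uses DMSO-treated wells as 100% and 9.2 uM bortezomib as 0%.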

Assay [2] is described as follows: qHTS assay for measurement of the activity of small molecule inhibitors on Zika virus induced Caspase-3 activity in human iPSC derived neural progenitor cells (hNPCs) (AID 1224857). Further: nearly all actives have a fitted effect of over 65% in size. Further: potency means the concentration at half of the fitted maximal effect. In short, it runs like this:
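After overnight (16–20 h) culture at 350 cells/well, hNPCs get compound, then ZIKV 2 FFU/cell one hour later. Six hours on, Caspase-Glo 3/7 is added and luminescence measured.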

Assay [3] can be described thus: qHTS assay for measurement of the activity of small molecule inhibitors on Zika virus induced Caspase-3 activity in human astrocytoma cells (AID 1224859).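 Further: plate controls were ZIKV-infected untreated cells for no effect and uninfected cells for full effect.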 In short, it runs like this:
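Inhibition of Zika-induced caspase-3/7 activity: SNB-19 cells, 1 h compound pretreatment, ZIKV 2 FFU/cell for 6 h at 37 C, Caspase-Glo luminescence read-out.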
On the technique in general: qHTS replaces the single test concentration by a dilution series.

Assay [4] is described as follows: qHTS Screen of the MIPE 4.0 Collection Against Ewings Sarcoma (RDES) (AID 1259252). Further: nearly all actives have a fitted effect of over 35% in size. Further: potency means the concentration at half of the fitted maximal effect. The essentials:
(§1)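 Here, cells in 5% FBS RPMI were exposed for two days (48 h) to compound dilutions added four hours after plating. ATP-based CellTiter-Glo luminescence measured viability, normalized to vehicle and no-cell blanks.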

Assay [5] can be described thus: qHTS Screen of the MIPE 4.0 Collection Against Ewings Sarcoma (TC71) (AID 1259253). Further: nearly all actives have a fitted effect of over 40% in size. Further: potency means the concentration at half of the fitted maximal effect. The essentials: as §1
Assay [6] can be described thus: qHTS Screen of the MIPE 4.0 Collection Against Ewings Sarcoma (EW8) (AID 1259255). Further: nearly all actives have a fitted effect of over 35% in size. Further: potency means the concentration at half of the fitted maximal effect.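 On viability: 100% = DMSO-treated cells and 0% = medium-only wells without cells.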 The essentials:
as §1

The nature of assay [7]: qHTS Screen of the MIPE 4.0 Collection Against Ewings Sarcoma (TC32) (AID 1259256). Further: nearly all actives have a fitted effect of over 45% in size. Further: potency means the concentration at half of the fitted maximal effect. In short, it runs like this: as §1
Assay [8] in a line: qHTS assay to identify small molecule inhibitors of chordoma cells - UCH-2 (AID 1259356). Further: on the % scale 0 is the no-effect control and ±100 the full control effect.
The nature of assay [9]: qHTS assay to identify small molecule inhibitors of chordoma cells - UCH-1 (AID 1259355). Further: on the % scale 0 is the no-effect control and ±100 the full control effect; nearly all actives have a fitted effect of over 55% in size. The essentials: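 A 48hr growth-inhibition format: each drug tested at 15 concentrations together with added auranofin, camptothecin, doxorubicin, rubitecan and topotecan, with cell viability quantified as CellTiter-Glo luminescence.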
Assay [10] in a line: Identifying Small Molecule Inhibitors of Pancreatic Cancer Stem Cells (A2780, Spheroid) (AID 1259357).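 Further: spheroids pre-formed over 14 days in stem cell medium on hydrogel; potency means the concentration at half of the fitted maximal effect; compound exposure lasted 48 h before the ATP luminescence read.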 To be noted: Potency: A2780 spheroid viability. The essentials: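 Luminescent ATP readout (CellTiter-Glo) quantifies surviving cells after a 48 h drug incubation. Normalization uses DMSO wells as no inhibition and media-only wells as full inhibition; bortezomib served as positive control.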

Several values for one entry are separate records, joined by “and”; a condition that tells them apart may be missing. Equal entries are not always repeated. Results filed as inconclusive are left out. The source holds several records for some structures; these can differ, active in one and inactive in another. Activity calls are given as the source filed them. Unless noted, the call rests on the fitted dose curve; in most records, active means well fitted curve in the direction sought with a large enough effect; inconclusive means small, poorly fitted or top-dose-only effect, or another doubt; inactive means no such curve, though single readings can be large; an effect the other way counts as inactive or inconclusive.

Data on 22 compounds can be found in PubChem BioAssay (NCATS).

For `CCC(=O)O[C@]1(C(=O)CCl)[C@@H](C)C[C@H]2[C@@H]3CCC4=CC(=O)C=C[C@]4(C)[C@@]3(F)[C@@H](O)C[C@@]21C`, the viability (% of control) in assay [1] is 47.1%. For the same compound, the Potency entry in [2], in [3], in assay [4], in [5], in [6] and in [7] was “inactive” in each case. The Potency entry in assay [8] was “inactive”.

Take `COC(=O)Nc1nc2ccc(Sc3ccccc3)cc2[nH]1`: in [1], the viability (% of control) came to 18.7%. The Potency entry in assay [2], in assay [3] and in assay [8] was “inactive” throughout. Further, the Potency in assay [4] is 1.66 µM (active); in assay [5], 1.66 µM (active); in assay [6] it was 1.32 µM (active); in assay [7] it was 1.18 µM (active).

For `CCOc1cc(N)c(Cl)cc1C(=O)NCC1CN(Cc2ccc(F)cc2)CCO1` (stereo unspecified), the viability (% of control) in assay [1] worked out at 98.6%. Also, the Potency result in [2], in assay [3], in [4], in [5], in assay [6] and in [7] was “inactive” throughout. Moreover, the Potency entry in [8] is “inactive”.

Consider `CCCc1cc(C(N)=S)ccn1`, for which the viability (% of control) in [1] stood at 93.7%. Also, the Potency result in assay [2], in assay [3], in [4], in assay [5], in assay [6] and in assay [7] was “inactive” each time. Also, the Potency entry in [9] and in assay [8] was “inactive” throughout.

As to `CC(=O)[C@H]1CC[C@H]2[C@@H]3CC=C4C[C@@H](O)CC[C@]4(C)[C@H]3CC[C@]12C`, the viability (% of control) in [1] came out at 107%. For the same compound, the Potency entry in [2], in assay [3], in assay [4], in [5], in [6] and in assay [7] was “inactive” throughout. Further, the Potency entry in [8] is “inactive”.

Regarding `O=C(O)c1cccnc1`, in assay [1], the viability (% of control) was found to be 87.6%. Further, the Potency entry in [2], in assay [3], in [4], in assay [5], in [6] and in assay [7] was “inactive” throughout. In addition, the Potency result in assay [9] and in assay [8] was “inactive” throughout.

Consider `CN(C)CCc1c[nH]c2ccc(C[C@H]3COC(=O)N3)cc12`, for which, in assay [1], the viability (% of control) was determined as 99.9%. Further, the Potency entry in [2], in [3], in assay [4], in assay [5], in assay [6] and in assay [7] was “inactive” each time. The Potency result in assay [8] is “inactive”.

In the case of `CNC(=O)c1cc(Oc2ccc(NC(=O)Nc3ccc(Cl)c(C(F)(F)F)c3)cc2)ccn1`, the viability (% of control) in [1] was 9.69%. The Potency entry in assay [2] and in assay [3] was “inactive” throughout. For the same compound, the Potency in [4] is 1.18 µM (active); in [5], 2.35 µM (active); in [6] it was 18.7 µM (active); in assay [10] it was 20.9 µM (active).

On to `COc1ccc(-c2ccc3cc(C(=O)O)ccc3c2)cc1C12CC3CC(CC(C3)C1)C2`, for which, in [1], the viability (% of control) stood at 112%. Besides, the Potency entry in [2], in assay [3], in assay [6], in [9] and in assay [8] was “inactive” in each case. The Potency in assay [4] was 2.09 µM (active); in assay [5], 2.96 µM (active).

For the compound `NC(=O)N1c2ccccc2CC(=O)c2ccccc21`, the viability (% of control) in assay [1] amounted to 112%. Moreover, the Potency entry in assay [2], in assay [3], in [4], in assay [5], in assay [6] and in assay [7] was “inactive” in each case. The Potency entry in assay [9] and in assay [8] was “inactive” in each case.

For the compound `O=C(O)c1cc(=O)[nH]c(=O)[nH]1`, in assay [1], the viability (% of control) is 128%. For the same compound, the Potency result in [2], in [3], in [4], in assay [5], in assay [6] and in [7] was “inactive” throughout. Further, the Potency result in assay [9] and in assay [8] was “inactive” each time.

In the case of `O=C(O)c1cn(C2CC2)c2cc(N3CCNCC3)c(F)cc2c1=O`, the viability (% of control) in assay [1] came to 103%. Besides, the Potency result in [2], in assay [3], in assay [4], in [5], in assay [6] and in assay [7] was “inactive” in each case. The Potency entry in assay [9] and in [8] was “inactive” each time.

As for `Cc1nnc(NS(=O)(=O)c2ccc(N)cc2)s1`, the viability (% of control) in assay [1] stood at 13.2%. Further, the Potency entry in assay [2], in assay [3], in assay [9] and in assay [8] was “inactive” each time. In addition, the Potency in [4] is 14.8 µM (active); in assay [5], 10.5 µM (active); in assay [6], 13.2 µM (active).

On to `CC(C)(Sc1cc(C(C)(C)C)c(O)c(C(C)(C)C)c1)Sc1cc(C(C)(C)C)c(O)c(C(C)(C)C)c1`, for which, in assay [1], the viability (% of control) was determined as 45.2%. The Potency result in assay [2], in assay [3], in [6], in assay [9] and in [8] was “inactive” in each case. For the same compound, the Potency is 2.96 µM (active) in assay [4], 20.9 µM (active) in [5] and 9.35 µM (active) in [7].

For `CCCCOc1ccc(CC(=O)NO)cc1`, the viability (% of control) in assay [1] was 29%. Also, the Potency result in assay [2], in assay [3], in assay [9] and in assay [8] was “inactive” in each case. The Potency in assay [4] was 6.62 µM (active); in assay [5], 7.43 µM (active); in [6] it was 10.5 µM (active); in [7], 5.26 µM (active).

For `Cc1oc(=O)oc1CN1CCN(c2cc3c(cc2F)c(=O)c(C(=O)O)c2n3C(C)S2)CC1` (stereo unspecified), the viability (% of control) in assay [1] is 103%. The Potency result in assay [2], in assay [3], in [4], in assay [5], in assay [6] and in [8] was “inactive” each time.

`CC(C)(C#N)c1cc(Cn2cncn2)cc(C(C)(C)C#N)c1`: in assay [1], the viability (% of control) turned out to be 105%. The Potency result in [2], in assay [3], in assay [4], in assay [5], in [6] and in assay [7] was “inactive” throughout. The Potency entry in assay [9] and in assay [8] was “inactive” in each case.

Regarding `NC(=O)c1cccnc1`, the viability (% of control) in assay [1] stood at 101%. The Potency result in assay [2], in [3], in assay [4], in assay [5], in assay [6] and in assay [7] was “inactive” in each case. For the same compound, in [8], the Potency entry was “inactive”.

Turning to `CC(N)C12CC3CC(CC(C3)C1)C2` (stereo unspecified), in assay [1], the viability (% of control) worked out at 105%. Further, the Potency result in [2], in [3], in assay [4], in [5], in assay [6] and in assay [7] was “inactive” throughout. Moreover, the Potency entry in assay [9] and in assay [8] was “inactive” in each case.

In the case of `Cc1cccc(Nc2ccncc2S(=O)(=O)NC(=O)NC(C)C)c1`, the viability (% of control) in [1] came to 107%. In addition, the Potency result in [2] is “inactive and 18.7 µM (active)”. Further, the Potency entry in assay [3], in assay [4], in assay [5], in assay [6], in assay [7] and in [9] was “inactive” throughout. The Potency result in [8] is “inactive”.

Turning to `CNNCc1ccc(C(=O)NC(C)C)cc1`, the viability (% of control) in [1] was 78.4%. The Potency result in assay [2], in assay [3], in assay [4], in assay [5], in assay [6] and in [7] was “inactive” throughout. For the same compound, the Potency entry in assay [9] and in assay [8] was “inactive” each time.

As for `CCn1cc(C(=O)O)c(=O)c2cc(F)c(N3CCNCC3)nc21`, the viability (% of control) in [1] worked out at 114%. In addition, the Potency result in assay [2], in assay [3], in assay [4], in assay [5], in assay [6] and in [7] was “inactive” throughout. Also, the Potency result in [9] and in [8] was “inactive” each time.
